This passage reports Potency, outcome and max response results from PubChem BioAssay (NCATS).

A short description of experiment [1]: qHTS assay for measurement of the activity of small molecule inhibitors on Zika virus induced Caspase-3 activity in human iPSC derived neural progenitor cells (hNPCs) (AID 1224857). Also: % of control where 0% means no effect; nearly all actives have a fitted effect of over 65% in size. Put shortly:
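Human iPSC-derived neural progenitor cells pretreated 1 hr with compounds, then infected with Zika virus (2 FFU/cell) for 6 hours at 37 C. Caspase-3/7 measured by Caspase-Glo luminescence; % inhibition calculated from induction scaled to uninfected (0%) and infected (100%) wells.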
A general note: In qHTS, concentration-response curves come from the screen itself.

A short description of experiment [2]: qHTS for Activators of Parkin Expression: LOPAC Validation Assay (FLuc Reporter) (AID 720573;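 also: 0% = DMSO and 100% = positive control compounds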). In short, it runs like this: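 Readout is FLuc luminescence from neuronal reporter cells (Parkin promoter, FLuc plus NLuc) after 24 h compound exposure in dose response. Values normalized to neutral DMSO and positive-control compounds.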
The target of experiment [3] is T1, Hexokinase-4 (Homo sapiens) + Glucokinase regulatory protein (Homo sapiens) (UniProt P35557+Q14397). The experiment can be described thus: qHTS assay for inhibitors of recombinant human GCK-GKRP interaction: Diaphorase-coupled assay (AID 743205). Put shortly:
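Signal derives from resorufin generated by diaphorase, linked to GCK turnover of glucose (5 mM) and ATP (0.4 mM). Enzyme complex was added after a 20-minute compound preincubation and monitored for 30 minutes.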

The target in experiment [4] is T1, Hexokinase-4 (Homo sapiens) + Glucokinase regulatory protein (Homo sapiens). The experiment can be described thus: qHTS assay for inhibitors of recombinant human GCK-GKRP interaction: ADP-Glo assay (AID 743206).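 Also: plate controls were DMSO plus enzyme for no effect and no enzyme for full effect.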 In short, it runs like this:
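Pin-transferred compounds meet a 15 nM GST-GCK/15 nM FLAG-GKRP/2 uM S6P mix (dispense concentrations). ATP is then added to 0.4 mM final with 5 mM glucose, and the reaction runs 60 min at room temperature. ADP is quantified luminescently.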

Experiment [5] shares this target. The experiment can be described thus: qHTS assay for inhibitors of recombinant human GCK-GKRP interaction: HTRF assay (AID 743207).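 Also: 0% = DMSO with GCK present and -100% = DMSO wells lacking GCK.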 Put shortly:
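Titration screening format: recombinant GST-GCK and FLAG-GKRP at 5 nM, S6P at 2 uM, labelled anti-tag antibodies, 60 min at RT, dual-wavelength HTRF readout.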

Experiment [6] is described as follows: qHTS assay for measurement of the activity of small molecule inhibitors on Zika virus induced Caspase-3 activity in human astrocytoma cells (AID 1224859).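 Also: plate controls were ZIKV-infected untreated cells for no effect and uninfected cells for full effect.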 Put shortly: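 SNB-19 astrocytoma cells, 250/well, pretreated 1 h with compounds, then Zika virus at 2 FFU/cell for 6 h at 37 C; Caspase-Glo 3/7 luminescence after 30 min; percent inhibition normalised to uninfected and infected controls.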

Experiment [7] can be described thus: qHTS Assay for Identifying Gametocytocidal Compounds (AID 743244). Also: potency is read from the fitted curve at half-maximal effect.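 As to max response: % is scaled to controls: 0 for no effect and ±100 for the full control effect; actives lower the fluorescent signal which means gametocytes are killed.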 The settings on record: P. falciparum 3D7 stage III-V gametocytes, alamarBlue, 72 h; max response: hits give low values. Put shortly:
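Stage III-V P. falciparum 3D7 gametocytes, 20,000 per well, were exposed to compounds for 72 h at 37C, 5% CO2. AlamarBlue was then added for 24 h and viability was read as fluorescence at Ex 525/Em 598 nm.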

Experiment [8] can be described thus: qHTS assay for small molecule agonists of the antioxidant response element (ARE) signaling pathway measured by Nrf2-dependant transcriptional activity (AID 720636; active = well fitted curve in the direction sought with a large enough effect in the repeat runs; an effect the other way counts as inactive or inconclusive;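 also: HepG2 cells with an ARE-driven luciferase reporter; % of control where 0% means no effect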). In short, it runs like this: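 We exposed ARE-luc HepG2 cells, seeded in assay medium with 1% dialyzed FBS and allowed 6 hr to adhere, to test compounds overnight (16 hr, 37 C) before measuring luciferase with ONE-Glo.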

A short description of experiment [9]: qHTS assay for small molecule antagonists of the retinoid-related orphan receptor gamma (ROR-gamma) signaling pathway - cell viability counter screen (AID 720652; active = well fitted curve in the direction sought with a large enough effect in the repeat runs; an effect the other way counts as inactive or inconclusive;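 also: potency is read from the fitted curve at half-maximal effect; compound exposure lasted 16 hr before ATP read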). In short, it runs like this: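 Steps: seed CHO cells bearing TET-inducible ROR and ROR response element-luciferase; rest 5 hr at 37 C; add compound, then doxycycline; incubate 16 hr; add CellTiter-Glo and read luminescence as ATP-based viability.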

The nature of experiment [10]: qHTS assay for cell viability of the p53RE-bla HCT-116 cell line (AID 743292). Also: % is scaled to controls: 0 for no effect and ±100 for the full control effect; nearly all actives have a fitted effect of over 55% in size. Put shortly:
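In this qHTS counter-screen, metabolically competent p53RE-bla HCT-116 cells were counted via their ATP content. Compounds were applied for 16 h at 37 C and luciferase-coupled luminescence was measured.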

Values without a mark were called inactive. Results filed as inconclusive are left out. The source made the active and inactive calls. Unless noted, calls follow the shape of the dose curve; as a rule, active = well fitted curve in the direction sought with a large enough effect; inconclusive = small, poorly fitted or top-dose-only effect, or another doubt; inactive = no such curve, though single readings can be large; an effect the other way counts as inactive or inconclusive.

T1 sequence (P35557 whole entry, looked up): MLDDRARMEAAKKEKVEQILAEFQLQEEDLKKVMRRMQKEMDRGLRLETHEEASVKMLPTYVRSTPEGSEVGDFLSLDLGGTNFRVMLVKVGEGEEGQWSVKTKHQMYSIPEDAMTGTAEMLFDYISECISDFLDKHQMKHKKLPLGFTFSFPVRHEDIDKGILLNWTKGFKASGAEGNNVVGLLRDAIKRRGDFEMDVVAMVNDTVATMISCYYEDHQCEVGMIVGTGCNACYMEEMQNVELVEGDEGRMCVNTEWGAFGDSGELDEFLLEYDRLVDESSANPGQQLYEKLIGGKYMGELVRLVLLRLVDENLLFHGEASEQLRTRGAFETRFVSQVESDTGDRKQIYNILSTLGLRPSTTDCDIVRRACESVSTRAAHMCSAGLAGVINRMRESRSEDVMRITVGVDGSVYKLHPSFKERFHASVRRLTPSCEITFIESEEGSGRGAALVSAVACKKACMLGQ
T1 sequence (Q14397 whole entry, looked up): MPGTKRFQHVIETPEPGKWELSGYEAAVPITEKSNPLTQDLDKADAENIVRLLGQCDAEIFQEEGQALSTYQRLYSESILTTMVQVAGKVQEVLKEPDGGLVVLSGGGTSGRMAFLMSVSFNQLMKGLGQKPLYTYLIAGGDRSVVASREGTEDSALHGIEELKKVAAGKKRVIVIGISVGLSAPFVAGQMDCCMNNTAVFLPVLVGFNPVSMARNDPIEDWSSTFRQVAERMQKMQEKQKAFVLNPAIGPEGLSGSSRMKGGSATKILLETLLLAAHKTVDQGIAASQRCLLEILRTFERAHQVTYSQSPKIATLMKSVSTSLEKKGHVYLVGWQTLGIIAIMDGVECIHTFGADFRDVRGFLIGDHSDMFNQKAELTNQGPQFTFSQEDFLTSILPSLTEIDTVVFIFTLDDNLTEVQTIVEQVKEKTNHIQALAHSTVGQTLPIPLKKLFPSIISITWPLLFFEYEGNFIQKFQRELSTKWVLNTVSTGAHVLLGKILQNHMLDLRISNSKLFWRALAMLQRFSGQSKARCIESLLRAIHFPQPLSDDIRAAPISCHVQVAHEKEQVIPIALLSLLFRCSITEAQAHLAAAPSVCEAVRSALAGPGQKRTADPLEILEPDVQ

As to `Nc1ncnc2c1ncn2[C@@H]1O[C@H](COP(=O)(O)CP(=O)(O)OP(=O)(O)O)C(O)[C@H]1O` (stereo not given in full), the Potency entry in experiment [1] is “inactive”.
As for `c1ccc2c(c1)[I+]c1ccccc1-2`, the result in experiment [2], in [4], in [5] and in experiment [6] was inactive. Further, the Potency result in experiment [3] and in experiment [1] was “inactive” each time.
Turning to `N[C@@H](Cn1oc(=O)[nH]c1=O)C(=O)O`, the result in [2], in experiment [4], in experiment [5] and in [6] was inactive. In addition, the Potency entry in experiment [3] and in [1] was “inactive” in each case. In addition, the max response in experiment [7] was 11.5%.
Consider `O=C1C=CC(=O)C=C1`, for which the call in experiment [2], in [4], in experiment [5] and in experiment [6] was inactive. For the same molecule, the Potency entry in experiment [8], in experiment [3], in [10] and in experiment [1] was “inactive” each time. The Potency in experiment [9] is 26.6 µM (active).
With `CNc1ccc2oc(C[C@H]3O[C@@]4(CC[C@H]3C)O[C@H]([C@H](C)C(=O)c3ccc[nH]3)[C@H](C)C[C@H]4C)nc2c1C(=O)O`, the molecule was classed as inactive in experiment [2], in experiment [4], in experiment [5] and in experiment [6]. Besides, the Potency entry in experiment [3] and in experiment [1] was “inactive” in each case. In addition, the Potency in experiment [7] was 2.35 µM (active).
For `O=C(NC1CN2CCC1CC2)c1cc2ccoc2cn1` (stereo not given), the Potency result in [1] was “inactive”.
Turning to `CCCC[N+]1(C)C2CC(OC(=O)[C@H](CO)c3ccccc3)CC1C1OC12` (stereo not given in full), the molecule was classed as inactive in [2], in [4], in experiment [5] and in experiment [6]. Moreover, the Potency result in [3] and in [1] was “inactive” in each case.
On to `CCCN(CCC)[C@@H]1CCc2cccc(O)c2C1`, for which the result in experiment [2], in [4], in experiment [5] and in experiment [6] was inactive. Also, the Potency entry in experiment [3] and in experiment [1] was “inactive” in each case.
Consider `C=CCN1C[C@@H](C)N([C@H](c2ccc(C(=O)N(CC)CC)cc2)c2cccc(OC)c2)C[C@@H]1C`, for which the call in experiment [2], in experiment [4], in experiment [5] and in [6] was inactive. Moreover, the Potency result in experiment [3] and in experiment [1] was “inactive” throughout.
As to `O=S1(=O)N(CCN2CC=C(c3c[nH]c4cc(F)ccc34)CC2)c2cccc3c2N1CCC3`, the molecule was called inactive in [2], in [4], in experiment [5] and in [6]. For the same molecule, the Potency result in experiment [3] and in [1] was “inactive” throughout.
